# In PubChem BioAssay AID492950 (Southern Research Specialized Biocontainment Screening …, 2010):
# Results with a measured potency or affinity are listed apart. Values without a mark were called inactive. Active and inactive are the calls of the source. No rule for the calls is given here.
# Assay: viability loss in mammalian cells – cytotoxicity control, dose response (AID 492950)
# Details: mammalian cell viability, cytotoxicity counter-screen; series mostly up to 40 µM; viability: at the top concentration
Compound,viability [%],outcome
O=C1NC2=C(CCc3ccccc32)C(c2ccccc2)N1 (centres undefined),94.9,
COc1cccc(-c2[nH]nc3c2C(c2ccsc2)C(C#N)=C(N)O3)c1 (centres undefined),89,
Cc1[nH]n(-c2ccccc2)c(=O)c1C(c1cccc([N+](=O)[O-])c1)c1c(C)[nH]n(-c2ccccc2)c1=O,89.2,
C/C(=N/NC(=O)Cc1cc(=O)[nH][nH]1)c1ccc([N+](=O)[O-])cc1,93,
Fc1ccc(Oc2nc(-c3ccccc3)nnc2C(F)(F)F)cc1,96,
O=C(Cc1cc(=O)[nH][nH]1)N/N=C/c1cccc2ccccc12,96,
CC(/C=N/NC(=O)Cc1cc(=O)[nH][nH]1)=C\c1ccccc1,88.2,
Cc1ccc(-n2nnc3c(SCC(=O)NCC4CCCO4)ncnc32)cc1 (centres undefined),92.2,
O=C(Cc1cc(=O)[nH][nH]1)N/N=C/C(Cl)=C/c1ccccc1,99.4,
N#CC1=C(N)Oc2n[nH]c(-c3cccs3)c2C1c1ccsc1 (centres undefined),100,
O=C(Cc1cc(=O)[nH][nH]1)N/N=C/c1c(F)cccc1Cl,102,
Cc1ccc(-c2[nH]nc3c2C(c2ccc(OC(=O)N4CCOCC4)cc2)C(C#N)=C(N)O3)cc1 (centres undefined),99.1,
CCCCc1ccc(NC(=O)CSCc2cc(=O)[nH][nH]2)cc1,99.3,
Cc1ccc(C(=O)Oc2ccc([N+](=O)[O-])cc2)cc1S(=O)(=O)N1CCCCCC1,81.1,
CC(=O)Nc1cc(OC(=O)c2ccco2)cc(OC(=O)c2ccco2)c1,96.9,
N#CC1=C(N)Oc2n[nH]c(-c3cccs3)c2C1c1cccs1 (centres undefined),82.8,
Cc1nn(C)c(C)c1C1C(C#N)=C(N)Oc2n[nH]c(C)c21 (centres undefined),91.1,
COc1ccc(N(C(=O)COc2cccc(C)c2)S(=O)(=O)c2ccc(C)cc2)cc1,83.8,
C/C(=N\NC(=O)c1ccncc1)c1cc2ccccc2oc1=O,92.7,
CCCc1[nH]nc2c1C(c1ccoc1)C(C#N)=C(N)O2 (centres undefined),86.2,
CCOc1ccccc1C1C(C#N)=C(N)Nc2onc(-c3ccccc3)c21 (centres undefined),75.6,
Cc1ccc(SCC2=NNC(=O)C2)cc1,92.7,
CSCCC1C(C#N)=C(N)Oc2n[nH]c(-c3cccs3)c21 (centres undefined),89.6,
O=C(CSc1nnc(-c2ccccc2Cl)o1)Oc1ccc(Br)cc1,89.2,
O=C(Cc1cc(=O)[nH][nH]1)N/N=C/c1ccccc1[N+](=O)[O-],92.8,
O=C(Cc1cc(=O)[nH][nH]1)N/N=C/c1c(Cl)cccc1Cl,91.8,
O=c1cc(-c2ccc(Br)cc2)[nH][nH]1,91.1,
O=C(Cc1cc(=O)[nH][nH]1)N/N=C/c1cccc(Cl)c1Cl,,inactive
Fc1ccc(Nc2nc(Oc3ccccc3F)nc(N3CCCC3)n2)cc1,72.5,
